DRD3 agonist = activates the human D3 dopamine receptor; max activation, %; AID 652048; D3R DiscoveRx beta-arrestin cells, luminescence, 90 min; 410,000 tested, 0.58% active; P35462; in the data active = max activation above about 30%
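Agonist-mode cell screen: cells plated at 1500/well and incubated overnight at 37 °C, then exposed to library compounds for 90 min at 37 °C. Detection reagent was added for 30–60 min at room temperature, and luminescence was read.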
D1 PAM = potentiators of human D1 dopamine receptor; 360,000 tested, 0.036% active; potentiation, % at 10 µM; P21728; HEK293 TREx D1 cells, calcium flux, dopamine EC20 potentiation; in the data active = potentiation above about 30%
Target sequence (P21728 whole entry, looked up): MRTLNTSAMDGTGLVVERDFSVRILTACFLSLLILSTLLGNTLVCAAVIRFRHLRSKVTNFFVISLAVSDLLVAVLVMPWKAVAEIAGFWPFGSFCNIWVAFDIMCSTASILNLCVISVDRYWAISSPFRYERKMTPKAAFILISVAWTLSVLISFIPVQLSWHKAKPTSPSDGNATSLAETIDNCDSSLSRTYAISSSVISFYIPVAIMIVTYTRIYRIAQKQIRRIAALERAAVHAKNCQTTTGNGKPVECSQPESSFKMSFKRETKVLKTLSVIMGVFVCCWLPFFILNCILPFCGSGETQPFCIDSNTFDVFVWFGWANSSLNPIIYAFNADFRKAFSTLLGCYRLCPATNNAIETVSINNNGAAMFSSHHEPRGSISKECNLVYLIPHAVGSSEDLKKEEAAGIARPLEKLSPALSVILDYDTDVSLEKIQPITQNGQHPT
D1 ag = human D1 receptor agonism | AID 504660 | HEK293 T-REx D1 cells, calcium flux, agonist mode | activation, % at 2 µM | 360,000 tested, 1% active | P21728; in the data active = activation above about 30%
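Tetracycline-induced HEK293 TREx D1 cells, force-coupled to calcium signalling, were dye-loaded with a no-wash calcium kit. Compound was pin-added after a 10 s baseline. Fluorescence was read kinetically at 1 cycle/s for 180 s, with calcium rises flagged as agonism.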
D1 antag = blocks dopamine activation of the human D1 receptor; P21728; HEK293 TREx D1 cells, calcium flux, dopamine EC80; stronger effect = lower value; activity change, negative = inhibition, % at 10 µM; 360,000 tested, 3.2% active; AID 504652; in the data active = activity change below about -30%
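Inducible Hek293 Trex D1 cells (tetracycline, overnight, 30 C). Calcium dye 30–90 min RT. Antagonist mode: EC80 dopamine added after 180 s compound read.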
DRD3 antagonist = D3 dopamine receptor (human) antagonism | D3R cells, DiscoveRx beta-arrestin luminescence, antagonist mode; stronger effect = lower value | P35462 | 360,000 tested, 2.5% active | max response, negative = inhibition, % | AID 652054; in the data active = max response below about -50%; inconclusive = no clear call, values can overlap the other calls
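Cells plated overnight at 1500 cells/well, then exposed to library compounds with dopamine controls for 90 minutes at 37 degrees C. DiscoveRx reagent added for 30–60 minutes at room temperature; luminescence read, quantitative HTS format.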
Each line names hits and unclear results; the compound was inactive in the other large screens. Rows were chosen to be rich in hits. Some 6.1% of all compounds tested hit in one or more screens of this group.

CCOC(=O)C1(CC2CC2)CCN(Cc2cn[nH]c2-c2cccc(F)c2)CC1	D1 antag -38
Cc1cccc(C(=O)NC(=S)NNC(=O)c2cccs2)c1	D1 ag 213, DRD3 antagonist inconclusive
C[C@H](CO)N1C[C@H](C)[C@H](CN(C)Cc2ccccc2)Oc2c(NC(=O)Nc3ccc(F)cc3)cccc2C1=O	DRD3 antagonist inconclusive (no result: D1 PAM, D1 ag, D1 antag)
COc1ccc(C(=O)N[C@H](C(=O)NCC2CCCCC2)C(C)C)cc1	D1 ag 160
COc1ccc(CNC(=O)c2cc(-c3ccc(OC)c(OC)c3)on2)cc1	none
CCn1c2ccccc2c2cc(CN3CCN(Cc4ccccc4Cl)CC3)ccc21	none (no result: DRD3 antagonist)
COc1ccccc1CN1CCN(C(=O)c2ccco2)CC1	DRD3 agonist 32
Cc1cc(NS(=O)(=O)c2ccccc2)c(C)c(Cl)c1O	D1 ag 44
CC(=O)Nc1ccc(S(=O)(=O)Nc2nc3ccc([N+](=O)[O-])cc3s2)cc1	none
COc1ccc2c(c1)nc(SCC(=O)c1cccs1)n2C	D1 antag -36
COc1ccc(/C=N/NC(=O)c2cccc(NC(C)=O)c2)c(OC)c1	none
COc1ccc2c(c1OC)CN1CCc3cc4c(cc3[C@@H]1[C@@H]2O)OCO4	D1 antag -66, DRD3 antagonist -117
O=C1C=CC(=O)C(C2=C3C(=O)N(CCc4ccccc4)CC(=O)N3CCC2)=C1	DRD3 antagonist -72
Cc1cc(O)c(-c2ccnc3cc(-c4ccccc4)nn23)cc1Cl	none (no result: DRD3 antagonist)
O=C(NCCN1CCC(n2c(=O)[nH]c3ccccc32)CC1)N1c2ccccc2Sc2ccccc21	DRD3 antagonist -111 (no result: D1 PAM, D1 ag, D1 antag)
Cc1cc(-c2ccc(C)c(S(=O)(=O)NC(c3cccs3)C(C)C)c2)on1 (stereo unspecified)	none (no result: DRD3 antagonist)
CCCCCNCc1cccc(Br)c1	DRD3 antagonist -63
O=[S+]([O-])(c1c(F)cccc1F)N1CCN([S+](=O)([O-])c2c(F)c(F)c(F)c(F)c2F)CC1	none (no result: DRD3 agonist, DRD3 antagonist)
Cc1ccc(NC(=O)C2CCCN(S(=O)(=O)c3c(C)n[nH]c3C)C2)cc1Cl (stereo unspecified)	D1 ag 36 (no result: DRD3 antagonist)
Cn1nccc1C(=O)Nc1sc2c(c1C#N)CCCC2	none
Cn1ncc(C(=O)Nc2ccc(OC(F)(F)F)cc2)c1-n1cccc1	none
CCOc1ccccc1NC(=O)CN(c1cc(C)cc(C)c1)S(=O)(=O)c1c(C)noc1C	D1 antag -40
COC(=O)c1ccc(NC(=O)c2cccc(C)c2)cc1	DRD3 antagonist -52
CCn1c(=NC(=O)c2ccc3c(c2)OCCO3)sc2c(C)ccc(OC)c21	none (no result: DRD3 antagonist)
C=CCNS(=O)(=O)c1ccc(OCC(=O)OCC)cc1	DRD3 antagonist -60
Fc1ccc(C(c2nnnn2Cc2ccco2)N2CCN(C3CCCCC3)CC2)cc1 (stereo unspecified)	DRD3 antagonist inconclusive
Cc1ccc(NC(=O)Cn2c(=O)n(CCC(=O)N3CCc4ccccc4C3)c(=O)c3ccccc32)cc1	none (no result: DRD3 antagonist)
Cc1ccc(-n2nnnc2SCC(=O)Nc2ccc(N3CCN(C)CC3)cc2)c(C)c1	D1 antag -60.5
COc1nnc(-c2ccc(N3CCOCC3)c(NC(C)=O)c2)c2ccccc12	DRD3 antagonist -52
COc1cc(NC(=O)c2cc(OC)c(OC)c(OC)c2)ccc1NC(=O)c1cccs1	none
CCCn1c2ccccc2c2cnn(CC(=O)N3CCCC(C)C3)c(=O)c21 (stereo unspecified)	none (no result: DRD3 antagonist)
O=C(Nc1ccc(OC(F)F)cc1)Nc1cccc(C(F)(F)F)c1	D1 antag -38.4
COC(=O)c1cc2sccc2n1CC(=O)Nc1ccc(OC)c(OC)c1OC	none
Cc1ccc(NC(=O)CCCN2C(=O)c3cccc4cccc(c34)C2=O)cc1	none
NC(=O)C1CCN(CC(=O)Nc2ccc3c(c2)OCCO3)CC1	none (no result: D1 PAM, D1 ag, D1 antag)
COCCNc1ncnc2c1[nH]c1ccccc12	D1 antag -37
CCC(=O)c1ccc(OCC(=O)OCC(=O)NCCC2=CCCCC2)cc1	D1 antag -30.9
CC(=O)c1cccc(NC(=O)CC(c2ccc(C)cc2)N2Cc3ccccc3C2=O)c1 (stereo unspecified)	none (no result: DRD3 antagonist)
COc1cccc(NC(=O)C2CCCN(S(=O)(=O)c3c(C)[nH]c(=O)[nH]c3=O)C2)c1 (stereo unspecified)	none (no result: DRD3 antagonist)
COc1cc(Nc2ncc3c(n2)CCN(Cc2cc(F)cc(F)c2)C3)cc(OC)c1	none (no result: DRD3 antagonist)
Cc1ccc(S(=O)(=O)N2CCN(C(=O)CN3CCc4ccccc4C3)CC2)cc1	DRD3 antagonist inconclusive
O=[N+]([O-])c1ccc(N2CCN(c3ccccc3O)CC2)c(Cl)c1	D1 antag -35.6, DRD3 antagonist inconclusive
Cc1c(CN2CCN(c3cccc(C(F)(F)F)c3)CC2)c(=O)n(-c2ccccc2)n1C	DRD3 antagonist -76.2
CCc1ccc(Nc2n[n+](-c3ccccc3)c(-c3c(Cl)cccc3Cl)s2)cc1	D1 ag 93, D1 antag -69
Cc1nc2c(c(C)c1CCC(=O)Nc1cccc(C(F)(F)F)c1)c(=O)n(C)c(=O)n2C	none (no result: DRD3 antagonist)
C(=C\c1ccccc1)/CN1CCN(C(c2nnnn2C2CCCC2)C2CC2)CC1 (stereo unspecified)	DRD3 antagonist inconclusive (no result: D1 PAM, D1 ag, D1 antag)
O=C(NC1CCCC1)C1c2ccccc2OCC(=O)N1Cc1ccccn1 (stereo unspecified)	DRD3 antagonist -57.6 (no result: D1 PAM, D1 ag, D1 antag)
CCOC(=O)c1c(NC(=S)NCc2ccccc2)sc2c1CCN(C(=O)OCC)C2	D1 antag -40
CN(C(=O)CC1C(=O)NCCN1Cc1ccc(F)c(F)c1)C1CCOCC1 (stereo unspecified)	D1 antag -42.3
Cc1ccc2cc(CCNS(=O)(=O)c3ccc(Cl)cc3)c(=O)[nH]c2c1C	D1 antag -37
Cn1c(=O)c2c(nc(SCc3cccnc3)n2Cc2ccccc2)n(C)c1=O	D1 antag -40.7
Cc1cccc(C)c1NC(=O)Cn1nnc(S(=O)(=O)c2ccccc2)c1N	none (no result: DRD3 antagonist)
COc1cc(N)c(Cl)cc1C(=O)NC1CCN(Cc2ccccc2)CC1	DRD3 antagonist -108 (no result: D1 PAM, D1 ag, D1 antag)
CS(=O)(=O)c1cc([N+](=O)[O-])c(Sc2nc3ccccc3[nH]2)c([N+](=O)[O-])c1	DRD3 antagonist -51
COC(=O)c1ccccc1NS(=O)(=O)c1ccc(NC(C)=O)cc1	none
CCC(CC)c1nnc(NC(=O)Oc2ccccc2)s1	DRD3 antagonist -69.0
Cc1ccc(NC(=O)c2cc(S(=O)(=O)N3CCc4ccccc43)cn2C)c(Cl)c1	none (no result: DRD3 antagonist)
COc1ccc(CN=C2Nc3ccccc3CS2)cc1	D1 antag -32
CN(C)CCCN1c2ccccc2Sc2ccccc21	D1 ag 42, D1 antag -81, DRD3 antagonist -105
CC(=O)[C@@]1(O)CC[C@H]2[C@@H]3C=C(Cl)C4=CC(=O)[C@@H]5C[C@@H]5[C@]4(C)[C@H]3CC[C@@]21C	none (no result: D1 PAM, D1 ag, D1 antag, DRD3 antagonist)
